# Reference: PubChem BioAssay (EPA / NIEHS)
# Results filed as inconclusive are left out. Active and inactive are the calls of the source. How the source made its calls: active means hit-call score of the fitted dose curve at least 0.9, where 1 is the maximum; inconclusive means response in the unintended direction; inactive means score below 0.9.
# Assays:
# [1] = molecular target: human Serotonin Transporter (SERT), SLC6A4 (gene 6532) (UniProt P31645); assay: NVS_TR_hSERT: NovaScreen (NVS) Transporter Assay for human Serotonin Transporter (SERT) (AID 2283372)
# Sequence of human Serotonin Transporter (SERT), SLC6A4 (gene 6532) (P31645 whole entry, looked up): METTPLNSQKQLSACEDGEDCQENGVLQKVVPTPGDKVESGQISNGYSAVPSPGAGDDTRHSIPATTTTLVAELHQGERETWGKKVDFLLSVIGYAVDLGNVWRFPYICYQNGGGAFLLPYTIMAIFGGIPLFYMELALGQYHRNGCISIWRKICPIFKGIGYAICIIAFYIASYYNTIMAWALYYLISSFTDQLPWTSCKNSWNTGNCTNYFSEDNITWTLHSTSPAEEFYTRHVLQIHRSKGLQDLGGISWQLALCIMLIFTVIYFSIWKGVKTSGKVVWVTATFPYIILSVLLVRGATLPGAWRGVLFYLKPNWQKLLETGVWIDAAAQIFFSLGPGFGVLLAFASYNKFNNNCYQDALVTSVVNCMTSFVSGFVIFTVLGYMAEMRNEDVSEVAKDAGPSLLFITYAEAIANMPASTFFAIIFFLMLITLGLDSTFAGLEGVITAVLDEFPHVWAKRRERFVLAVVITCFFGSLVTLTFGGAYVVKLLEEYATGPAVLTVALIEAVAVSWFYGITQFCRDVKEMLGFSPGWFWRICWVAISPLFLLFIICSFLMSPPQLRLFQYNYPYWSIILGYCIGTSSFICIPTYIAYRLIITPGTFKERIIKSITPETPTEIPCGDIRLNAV
# Procedure: NVS_TR_hSERT is a biochemical, single-readout assay that uses extracted gene-proteins from Human platelet membranes in a tissue-based cell-free assay. Measurements were taken 1 hour after chemical dosing in a 96-well plate.NVS_TR_hSERT is one of one assay component(s) measured or calculated from the NVS_TR_hSERT assay. It is designed to make measurements of radioligand binding, a form of binding reporter, as detected with scintillation counting signals by Filter-based radiodetection technology.Data from the assay component NVS_TR_hSERT was analyzed into 1 assay endpoint. This assay endpoint, NVS_TR_hSERT, was analyzed in the positive analysis fitting direction relative to DMSO as the negative control and baseline of activity. Using a type of binding reporter, loss-of-signal activity can be used to understand changes in the binding as they relate to the gene SLC6A4. Furthermore, this assay endpoint can be referred to as a primary readout, because the performed assay has only produced 1 assay endpoint. To generalize the intended target to other relatable targets, this assay endpoint is annotated to the transporter intended target family, where the subfamily is neurotransmitter transporter.
# Binding assays used specific radioligands (tritiated, iodinated) with non-radioactive competitive displacement ligands in agonist or antagonist protocols (as indicated) and various reference compounds and inhibitors to titrate specific binding to receptors and transporters. Most enzyme assays (CYPs, kinases, phosphatases, proteases, HDACs) used recombinant protein and specific substrates (fluorescence mostly, some colorimetric and radioactive) and inhibitors, followed by a biochemical separation of substrate and product. All assays for the biochemical HTS were initially run in duplicate at a single concentration (10 uM for CYP450 assays and 25 uM for all others). […] Each assay was run with positive and negative controls, and concurrent controls on every plate. […]
# [2] = molecular target: guinea pig Sigma Receptor, Non-selective Binding, SIGMAR1 (gene 100135589) (UniProt Q60492); assay: NVS_OR_gSIGMA_NonSelective: NovaScreen (NVS) Nuclear Receptor Binding Assay for guinea pig Sigma Receptor, Non-selective Binding (AID 2283367)
# Sequence of guinea pig Sigma Receptor, Non-selective Binding, SIGMAR1 (gene 100135589) (Q60492 whole entry, looked up): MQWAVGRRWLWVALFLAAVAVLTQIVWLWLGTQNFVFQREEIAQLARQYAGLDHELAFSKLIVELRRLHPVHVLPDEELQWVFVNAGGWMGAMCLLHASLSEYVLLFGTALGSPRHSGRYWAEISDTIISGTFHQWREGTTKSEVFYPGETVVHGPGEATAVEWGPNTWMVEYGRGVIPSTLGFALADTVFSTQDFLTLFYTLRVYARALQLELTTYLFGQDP
# Procedure, shortened: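 Radioligand displacement on guinea pig brain membranes, read by filter-based scintillation counting 1 h after dosing. Loss of signal versus DMSO; initial duplicate single-point screen at 25 uM, actives followed in concentration series.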
# [3] = system: rat Norepinephrine Transporter (NET), gene 83511; assay: NVS_TR_rNET: NovaScreen (NVS) Transporter Assay for rat Norepinephrine Transporter (NET) (AID 2283373)
# Procedure, shortened: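 Rat forebrain membranes; radioligand binding measured by filter-based scintillation counting 1 hour after dosing. Loss of specific binding versus DMSO baseline scored; primary screen in duplicate at 25 uM, actives followed up in concentration series.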
# [4] = molecular target: Peroxisome proliferator-activated receptor gamma (Homo sapiens) (UniProt P37231); assay: NVS_NR_hPPARg: NovaScreen (NVS) Nuclear Receptor Binding Assay for human Peroxisome Proliferator-activated Receptor gamma (PPARg) (AID 2283370)
# Sequence of Peroxisome proliferator-activated receptor gamma (Homo sapiens) (P37231 whole entry, looked up): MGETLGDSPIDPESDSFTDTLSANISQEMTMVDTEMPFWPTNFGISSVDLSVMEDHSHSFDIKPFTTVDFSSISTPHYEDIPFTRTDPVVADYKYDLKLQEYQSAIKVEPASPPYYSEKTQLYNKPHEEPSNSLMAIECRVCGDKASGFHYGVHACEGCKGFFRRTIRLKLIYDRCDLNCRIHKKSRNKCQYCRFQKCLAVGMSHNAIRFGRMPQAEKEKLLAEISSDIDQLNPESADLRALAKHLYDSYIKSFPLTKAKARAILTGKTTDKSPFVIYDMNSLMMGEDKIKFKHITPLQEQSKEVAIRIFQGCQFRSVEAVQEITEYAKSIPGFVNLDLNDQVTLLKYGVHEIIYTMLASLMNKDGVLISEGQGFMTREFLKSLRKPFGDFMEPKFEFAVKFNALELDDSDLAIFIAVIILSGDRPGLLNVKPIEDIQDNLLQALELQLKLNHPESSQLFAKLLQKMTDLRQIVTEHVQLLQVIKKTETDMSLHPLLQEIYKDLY
# Procedure, shortened: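 Cell-free binding to extracted PPARg protein, read by fluorescence polarization 2 h after dosing; loss of signal relative to DMSO baseline marks displacement. Primary screen in duplicate at 25 uM, actives retested in concentration series.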
# [5] = system: guinea pig Dopamine Transporter (DAT), gene 100714898; assay: NVS_TR_gDAT: NovaScreen (NVS) Transporter Assay for guinea pig Dopamine Transporter (DAT) (AID 2283369);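 further: active compounds lower bound radioligand signal relative to DMSO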
# Procedure, shortened: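 Guinea pig striatal membranes; radioligand displacement measured by filter-based scintillation counting 2 h after dosing. Initial duplicate screen at 25 uM, then concentration-response up to 50 uM for hits; loss of signal versus DMSO baseline.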
# [6] = molecular target: human Dopamine Transporter (DAT), SLC6A3 (gene 6531) (UniProt Q01959); assay: NVS_TR_hDAT: NovaScreen (NVS) Transporter Assay for human Dopamine Transporter (DAT) (AID 2283374);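 further: activity means loss of bound radioligand signal relative to DMSO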
# Sequence of human Dopamine Transporter (DAT), SLC6A3 (gene 6531) (Q01959 whole entry, looked up): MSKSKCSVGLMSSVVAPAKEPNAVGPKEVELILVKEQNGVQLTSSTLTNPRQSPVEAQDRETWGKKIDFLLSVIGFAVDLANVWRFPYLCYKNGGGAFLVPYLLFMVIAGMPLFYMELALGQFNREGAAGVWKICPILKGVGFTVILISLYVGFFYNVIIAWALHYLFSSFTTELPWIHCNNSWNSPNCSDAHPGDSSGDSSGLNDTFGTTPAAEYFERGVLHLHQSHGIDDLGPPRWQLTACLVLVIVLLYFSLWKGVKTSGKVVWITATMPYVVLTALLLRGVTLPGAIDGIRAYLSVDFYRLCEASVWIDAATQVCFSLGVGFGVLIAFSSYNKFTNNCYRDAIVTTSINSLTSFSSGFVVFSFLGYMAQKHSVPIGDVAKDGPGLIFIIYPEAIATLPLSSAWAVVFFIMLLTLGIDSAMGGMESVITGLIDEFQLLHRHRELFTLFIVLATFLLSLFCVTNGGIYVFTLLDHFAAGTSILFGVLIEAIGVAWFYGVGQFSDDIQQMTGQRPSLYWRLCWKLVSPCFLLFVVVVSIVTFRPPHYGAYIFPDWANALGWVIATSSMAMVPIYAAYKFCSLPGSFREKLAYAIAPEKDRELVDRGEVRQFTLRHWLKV
# Procedure, shortened: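 Cell-free radioligand displacement binding at human DAT, 1 h after dosing, with filtration and scintillation counting. Primary screen in duplicate at 25 uM, actives then in concentration series. Loss of bound signal versus DMSO scored.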
# [7] = molecular target: human Adenosine Transporter (Adot), SLC29A1 (gene 2030) (UniProt Q99808); assay: NVS_TR_hAdoT: NovaScreen (NVS) Transporter Assay for human Adenosine Transporter (Adot) (AID 2283368)
# Sequence of human Adenosine Transporter (Adot), SLC29A1 (gene 2030) (Q99808 whole entry, looked up): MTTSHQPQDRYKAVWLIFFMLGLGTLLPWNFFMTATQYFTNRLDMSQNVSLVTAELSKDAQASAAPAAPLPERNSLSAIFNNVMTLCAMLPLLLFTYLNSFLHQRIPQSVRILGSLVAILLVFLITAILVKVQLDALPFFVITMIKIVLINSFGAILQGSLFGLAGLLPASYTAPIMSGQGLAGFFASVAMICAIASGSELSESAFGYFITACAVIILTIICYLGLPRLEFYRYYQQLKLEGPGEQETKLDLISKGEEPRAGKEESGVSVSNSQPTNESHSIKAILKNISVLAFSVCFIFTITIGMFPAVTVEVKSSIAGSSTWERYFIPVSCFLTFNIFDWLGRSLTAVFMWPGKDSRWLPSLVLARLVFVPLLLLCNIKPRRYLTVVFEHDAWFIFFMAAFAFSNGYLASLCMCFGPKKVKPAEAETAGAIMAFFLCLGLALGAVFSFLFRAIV
# Procedure, shortened: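 U937-derived membranes, cell-free radioligand binding, filter scintillation 1 h after dosing. 25 uM duplicate screen; hits (e.g. 30% inhibition) run in concentration-response up to 50 uM; loss of signal versus DMSO.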
compound,measurement,setting,value
COc1ccc(OC(F)(F)F)cc1CN[C@H]1CCCN[C@H]1c1ccccc1,AC50,[1],12.5 µM (active)
NC(=Nc1ccccc1)Nc1ccccc1,AC50,[2],0.646 µM (active)
same,outcome,[3],inactive
O=C1O[C@H]([C@H](O)CO)C(O)=C1O,outcome,[4],inactive
Cn1cnc2c1c(=O)[nH]c(=O)n2C,outcome,[2],inactive
same,AC50,[5],10.5 µM (active)
same,outcome,[4],inactive
same,outcome,[6],inactive
CCC(C)N(C)C(=O)c1cc2ccccc2c(-c2ccccc2Cl)n1 (centres undefined),AC50,[2],6.44 µM (active)
same,AC50,[4],5.15 µM (active)
O=C(N[C@@H](c1ccccc1)[C@@H]1CCCCN1)c1cccc(C(F)(F)F)c1Cl,AC50,[5],25 µM (active)
same,AC50,[1],9.57 µM (active)
same,AC50,[6],12.2 µM (active)
O=C(NS(=O)(=O)/C=C/c1cccs1)c1ccc(F)cc1Br,AC50,[4],40.7 µM (active)
OCC(O)CO,AC50,[4],0.00229 µM (active)
CCCCC(CC)CO (centres undefined),AC50,[4],0.00905 µM (active)
CCOCCOCCO,outcome,[4],inactive
CCCCCCC(CCCCCCCCCCC(=O)OCC(COC(C)=O)OC(C)=O)OC(C)=O (centres undefined),outcome,[4],inactive
C/C=C/C=C/C(=O)O,outcome,[4],inactive
same,outcome,[1],inactive
NC1CCCCC1,outcome,[4],inactive
C=CCc1ccc(OC)c(OC)c1,outcome,[4],inactive
CN(C)C(=O)NC1(c2ccccc2)CCN(CCC[C@]2(c3ccc(Cl)c(Cl)c3)CCCN(C(=O)c3ccccc3)C2)CC1,AC50,[5],0.596 µM (active)
same,AC50,[3],3.55 µM (active)
same,AC50,[6],0.418 µM (active)
CC(C)NCC(O)c1ccc(O)c(O)c1 (centres undefined),AC50,[4],9.71 µM (active)
same,AC50,[6],11.1 µM (active)
CC(C)(O)c1ccc(CNC(=O)c2cccnc2Oc2ccc(F)cc2)cc1,AC50,[7],34.7 µM (active)
Oc1ccc(O)cc1,outcome,[4],inactive
CO[C@@H]1COCC[C@@H]1N[C@@H]1CC[C@@](C(=O)N2CCc3ncc(C(F)(F)F)cc3C2)(C(C)C)C1,AC50,[2],1.94 µM (active)
same,AC50,[4],15.8 µM (active)
Oc1ccccc1O,AC50,[4],0.00229 µM (active)
O=C(O)CC(O)(CC(=O)O)C(=O)O,outcome,[4],inactive
CN(C)CCCN1c2ccccc2Sc2ccc(Cl)cc21,AC50,[2],2.11 µM (active)
same,AC50,[5],8.84 µM (active)
same,AC50,[3],0.0781 µM (active)
same,AC50,[6],4.24 µM (active)
COC(=O)[C@H]1[C@H]2C[C@@H]3c4[nH]c5cc(OC)ccc5c4CCN3C[C@H]2C[C@@H](OC(=O)c2cc(OC)c(OC)c(OC)c2)[C@@H]1OC,AC50,[7],6.6 µM (active)
CC(COCC(C)OC(=O)c1ccccc1)OC(=O)c1ccccc1 (centres undefined),outcome,[5],inactive
same,AC50,[6],19.2 µM (active)
Cc1cc(SC2=C(O)C[C@@](CCc3ccc(N)cc3)(C(C)C)OC2=O)c(C(C)(C)C)cc1CO,outcome,[2],inactive
same,outcome,[5],inactive
same,outcome,[6],inactive
CC(N)=O,AC50,[4],4.98 µM (active)
